Experiment [1] in a line: sensitizers of A549 cells to miR-34 induction, primary screen, imaging, A549 dox-inducible miR-34, nuclei and caspase counts (AID 1347080). Conditions: A549 miR-34 inducible, Hoechst nuclei count, 48 h.
A short description of experiment [2]: survival rescue of mitochondrial mutant cells in low glucose, primary screen, MELAS cybrids, Rieske KO mouse fibroblasts, CellTiter-Glo (AID 1508586;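 active = mean z-score across replicates of 1.96 or higher in either the MELAS or the Rieske mutant cell line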;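 also: z relative to plate mean and SD of compound and empty wells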).
Setting [3] is: stronger effect = lower value, cell number ratio, induced over uninduced.
Where [4] appears, read: measured here: relative caspase fold change +Dox/-Dox.
The mark [5] stands for this setting: measured here: total cells with miR-34 induction, stronger effect = lower value.
Setting [6] is: measured here: total cells without miR-34 induction.
The mark [7] stands for this setting: MELAS cybrid survival, CellTiter-Glo 48 h, stronger effect = higher value.
Where [8] appears, read: Rieske KO mouse fibroblast survival, CellTiter-Glo 72 h.

The structures appear in SMILES notation. The source made the active and inactive calls.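 The calls were made as follows, unless noted: active = compounds whose cell count with miR-34 switched on is under 0.7 times the count with it off; inactive = the rest.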
Also: test concentration not given here.

As for `O=C(Nc1ccc(S(=O)(=O)Nc2ccccc2Cl)c(Cl)c1)c1ccccn1`, the fold change was 0.91 (inactive) in experiment [1] (setting [3]) and 0.513 in experiment [1] (setting [4]). The figures for the cell count in experiment [1] (setting [5]) and in experiment [1] (setting [6]) were 8160 and 8970, respectively. Besides, the z-score is -0.368 (inactive) in experiment [2] (setting [7]) and -0.0416 in experiment [2] (setting [8]).
`COc1cc(O)cc(C2CC(=O)c3c(O)cc(OC4OC(CO)C(O)C(O)C4OC4OC(C)C(O)C(O)C4O)cc3O2)c1` (stereo unspecified): the fold change in experiment [1] (setting [3]) was 0.921 (inactive); in experiment [1] (setting [4]) it was 0.443. The cell count in experiment [1] (setting [5]) turned out to be 8090; in experiment [1] (setting [6]), 8790. Moreover, the z-score was -0.19 (inactive) in experiment [2] (setting [7]) and -0.0453 in experiment [2] (setting [8]).
Turning to `COc1ccc(C2CC(=O)c3c(O)cc(O)cc3O2)cc1O` (stereo unspecified), the fold change was 0.926 (inactive) in experiment [1] (setting [3]) and 0.807 in experiment [1] (setting [4]). Also, the cell count in experiment [1] (setting [5]) worked out at 9010; in experiment [1] (setting [6]), 9730. Further, the results for the z-score in experiment [2] (setting [7]) and in experiment [2] (setting [8]) were -0.233 (inactive) and 0.0902, respectively.
Take `CC1(C)S[C@@H]2C(NC(=O)Cc3ccccc3)C(=O)N2C1C(=O)O` (stereo partly specified): the results for the fold change in experiment [1] (setting [3]) and in experiment [1] (setting [4]) were 0.875 (inactive) and 0.906, respectively. Besides, the cell count is 7910 in experiment [1] (setting [5]) and 9040 in experiment [1] (setting [6]). The z-score in experiment [2] (setting [7]) is 0.0178 (inactive); in experiment [2] (setting [8]) it was -0.226.
Consider `C#C[C@@]1(O)CC[C@H]2[C@@H]3CCC4=CC(=O)CC[C@@H]4[C@@H]3CC[C@@]21CC`, for which the results for the fold change in experiment [1] (setting [3]) and in experiment [1] (setting [4]) were 0.929 (inactive) and 0.428, respectively. The figures for the cell count in experiment [1] (setting [5]) and in experiment [1] (setting [6]) were 7310 and 7880, respectively. In addition, the values for the z-score in experiment [2] (setting [7]) and in experiment [2] (setting [8]) were -0.214 (inactive) and 0.0474, respectively.
For the compound `CC(C)(C)OC(=O)NC1CCCCCC=CC2C[C@@]2(C(=O)NS(=O)(=O)C2CC2)NC(=O)C2CC(OC(=O)N3Cc4cccc(F)c4C3)CN2C1=O` (stereo partly specified), the fold change was 0.897 (inactive) in experiment [1] (setting [3]) and 1.55 in experiment [1] (setting [4]). Also, the cell count came to 6840 in experiment [1] (setting [5]) and 7630 in experiment [1] (setting [6]). Besides, the z-score in experiment [2] (setting [7]) was -0.451 (inactive); in experiment [2] (setting [8]), 0.469.
Regarding `CC1CNc2c(cccc2S(=O)(=O)N[C@@H](CCCN=C(N)N)C(=O)N2CCC(C)CC2C(=O)O)C1` (stereo partly specified), the values for the fold change in experiment [1] (setting [3]) and in experiment [1] (setting [4]) were 0.97 (inactive) and 0.669, respectively. Moreover, the cell count in experiment [1] (setting [5]) worked out at 7750; in experiment [1] (setting [6]), 7990. Besides, the z-score in experiment [2] (setting [7]) is -0.261 (inactive); in experiment [2] (setting [8]), -0.0788.
Consider `COc1ccc(NS(=O)(=O)c2sc3ccc(Cl)cc3c2C)cc1N1CCNCC1`, for which the results for the fold change in experiment [1] (setting [3]) and in experiment [1] (setting [4]) were 0.966 (inactive) and 0.423, respectively. Besides, the cell count in experiment [1] (setting [5]) is 7390; in experiment [1] (setting [6]), 7650. Also, the z-score in experiment [2] (setting [7]) was -0.345 (inactive); in experiment [2] (setting [8]), -0.0807.
As for `Cn1c(=O)c(F)c(Nc2ccc(I)cc2F)c2c(=O)n(CC(O)CO)cnc21` (stereo unspecified), the fold change in experiment [1] (setting [3]) was 1.04 (inactive); in experiment [1] (setting [4]), 0.57. For the same compound, the cell count in experiment [1] (setting [5]) worked out at 3130; in experiment [1] (setting [6]), 3010. Besides, the figures for the z-score in experiment [2] (setting [7]) and in experiment [2] (setting [8]) were -0.414 (inactive) and -1.17, respectively.
Turning to `CC(C)N(CCCNC(=O)Nc1ccc(C(C)(C)C)cc1)CC1OC(n2cc(Br)c3c(N)ncnc32)C(O)C1O` (stereo unspecified), the fold change is 0.844 (inactive) in experiment [1] (setting [3]) and 1.16 in experiment [1] (setting [4]). The values for the cell count in experiment [1] (setting [5]) and in experiment [1] (setting [6]) were 7150 and 8480, respectively. For the same compound, the values for the z-score in experiment [2] (setting [7]) and in experiment [2] (setting [8]) were -0.128 (inactive) and -0.178, respectively.
Consider `CC1(C)SC2C(NC(=O)C(NC(=O)N3CCNC3=O)c3ccccc3)C(=O)N2C1C(=O)O` (stereo unspecified), for which the fold change in experiment [1] (setting [3]) is 0.905 (inactive); in experiment [1] (setting [4]) it was 1.06. Also, the figures for the cell count in experiment [1] (setting [5]) and in experiment [1] (setting [6]) were 8030 and 8880, respectively. For the same compound, the z-score was -0.162 (inactive) in experiment [2] (setting [7]) and -0.16 in experiment [2] (setting [8]).
Take `Cc1cc(Nc2ccc(NC(=O)c3ccc(Nc4ccnc5ccccc45)cc3)cc2)nc(N)n1`: the values for the fold change in experiment [1] (setting [3]) and in experiment [1] (setting [4]) were 0.978 (inactive) and 0.411, respectively. Also, the cell count in experiment [1] (setting [5]) came out at 6080; in experiment [1] (setting [6]), 6210. Moreover, the z-score in experiment [2] (setting [7]) was -0.384 (inactive); in experiment [2] (setting [8]) it was -1.35.
On to `O=C(C=Cc1ccc(O)c(O)c1)OC1C[C@@](O)(C(=O)O)CC(O)C1O` (stereo partly specified), for which the figures for the fold change in experiment [1] (setting [3]) and in experiment [1] (setting [4]) were 0.936 (inactive) and 0.802, respectively. Further, the cell count in experiment [1] (setting [5]) came to 8020; in experiment [1] (setting [6]), 8570. The z-score is -0.38 (inactive) in experiment [2] (setting [7]) and -0.0852 in experiment [2] (setting [8]).
Take `CC(C)NCC(C(=O)N1CCN(c2ncnc3c2C(C)CC3O)CC1)c1ccc(Cl)cc1` (stereo unspecified): the results for the fold change in experiment [1] (setting [3]) and in experiment [1] (setting [4]) were 1.1 (inactive) and 0.724, respectively. In addition, the cell count amounted to 7580 in experiment [1] (setting [5]) and 6900 in experiment [1] (setting [6]). For the same compound, the z-score in experiment [2] (setting [7]) was -0.408 (inactive); in experiment [2] (setting [8]), 0.0437.
On to `Cc1ccccc1CN1C2=NCCN2C(=O)C2=C1CCN(Cc1ccccc1)C2`, for which the results for the fold change in experiment [1] (setting [3]) and in experiment [1] (setting [4]) were 0.955 (inactive) and 0.31, respectively. For the same compound, the figures for the cell count in experiment [1] (setting [5]) and in experiment [1] (setting [6]) were 8710 and 9120, respectively. For the same compound, the z-score in experiment [2] (setting [7]) is -0.516 (inactive); in experiment [2] (setting [8]), 0.0586.
Turning to `CC(CNC(=O)c1cccnc1)NC(=O)c1cccnc1` (stereo unspecified), the fold change is 0.92 (inactive) in experiment [1] (setting [3]) and 1.03 in experiment [1] (setting [4]). Also, the results for the cell count in experiment [1] (setting [5]) and in experiment [1] (setting [6]) were 9140 and 9930, respectively. For the same compound, the results for the z-score in experiment [2] (setting [7]) and in experiment [2] (setting [8]) were -0.163 (inactive) and -0.298, respectively.

The values above are taken from PubChem BioAssay.
